Rows were chosen to be rich in hits. Some 4.2% of all compounds tested hit in one or more screens of this group.
12-LOX inh: Primary qHTS assay for inhibitors of human arachidonate 12S-lipoxygenase (ALOX12): Round 2; Polyunsaturated fatty acid lipoxygenase ALOX12 (Homo sapiens), P18054; purified 12hLO, xylenol orange hydroperoxide absorbance; Potency, µM (doses to about 108 µM), for the others: at the top dose activity change, negative = inhibition, usual class: inhibitors; 580,000 tested, 1.1% active; AID 1671190, 2021
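Purified human 12hLO (150 nM final) in 25 mM Hepes, 0.01% Triton X-100, pH 7.0 was preincubated 15 min at room temperature with compound. Then 40 uM arachidonic acid was added, 30 min. Hydroperoxide was read by Fe-XO absorbance ratio 573/405 nm.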
PLK1 PBD inh: qHTS for Inhibitors of PLK1-PDB (polo-like kinase 1 - polo-box domain): Primary Screen; Serine/threonine-protein kinase PLK1 (Homo sapiens), P53350; Plk1 PBD binding of FITC phosphopeptide, fluorescence polarization; Potency, µM, for the others: max response, negative = inhibition, actives largely listed as inhibitors; AID 720504, 2013; 360,000 tested, 2.8% active; also: series mostly up to about 57 µM; nearly all actives have a fitted effect of over 65% in size
Target sequence (P53350 whole entry, looked up, the tested form may be a part): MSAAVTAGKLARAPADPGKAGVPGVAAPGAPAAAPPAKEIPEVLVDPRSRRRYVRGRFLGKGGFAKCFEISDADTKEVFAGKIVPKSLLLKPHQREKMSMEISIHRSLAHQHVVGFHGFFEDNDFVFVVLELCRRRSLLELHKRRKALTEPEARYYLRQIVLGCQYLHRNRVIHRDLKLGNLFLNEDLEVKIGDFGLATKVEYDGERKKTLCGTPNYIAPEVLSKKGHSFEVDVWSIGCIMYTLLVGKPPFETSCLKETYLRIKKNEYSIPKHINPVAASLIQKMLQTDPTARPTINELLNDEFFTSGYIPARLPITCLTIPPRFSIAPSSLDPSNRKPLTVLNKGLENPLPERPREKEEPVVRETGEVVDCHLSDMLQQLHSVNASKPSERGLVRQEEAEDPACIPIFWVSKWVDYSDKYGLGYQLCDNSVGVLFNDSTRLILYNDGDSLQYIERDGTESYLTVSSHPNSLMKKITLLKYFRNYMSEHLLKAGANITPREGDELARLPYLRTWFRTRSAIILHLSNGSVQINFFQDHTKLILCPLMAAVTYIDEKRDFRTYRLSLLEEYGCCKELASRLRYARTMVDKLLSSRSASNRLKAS
Sfp inh: qHTS Assay for Inhibitors of Bacillus subtilis Sfp phosphopantetheinyl transferase (PPTase); Biochemical Sfp PPTase activity, qHTS; AID 1490, 2009; 310,000 tested, 3.5% active; Potency, µM, for inactives: largest response in the series, negative = inhibition, hits mostly inhibitors;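 also: the enzyme is Sfp with the accession as filed and its product quenches rhodamine fluorescence; 0% = enzyme reaction without inhibitor and -100% = no enzyme wells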
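Compounds were incubated with enzyme (final 15 nM) for 15 min at room temperature before substrate addition started the reaction. Fluorescence at 525 nm excitation, 598 nm emission was recorded immediately and after 30 minutes.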
VDR inhibitor: Inhibitors of the vitamin D receptor (VDR): qHTS. Vitamin D3 receptor (Homo sapiens), P11473. VDR-SRC2-3 peptide fluorescence polarization, 2 h. Potency, µM, without a hit: max response, negative = inhibition, actives largely listed as inhibitors. 400,000 tested, 0.93% active
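Inhibition of the VDR/SRC2-3 peptide interaction is quantified by fluorescence polarization. Compounds (23 nl, pintool) incubate with the reagents for 2 hours at ambient room temperature.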
The depositor's hits bear a star; ? = inconclusive; . = no result shown; ! = repeats disagree; [ ] = another dose, or the depositor's remark. Calls follow the shape of the dose curve; as a rule, active = well fitted curve in the direction sought with a large enough effect; inconclusive = small, poorly fitted or top-dose-only effect, or another doubt; inactive = no such curve, though single readings can be large; an effect the other way counts as inactive or inconclusive. Unless noted, % is scaled to controls: 0 for no effect and ±100 for the full control effect; potency is read from the fitted curve at half-maximal effect.

SMILES	12-LOX inh	PLK1 PBD inh	Sfp inh	VDR inhibitor
COCCNC(=O)c1c(N)n(CCC(C)C)c2nc3ccccc3nc12	?	-10%	-3%	?
CN(C(=O)Cc1ccc(Cl)c(Cl)c1)[C@H](CN1CCCC1)c1cccc(N=C=S)c1	?	.	50µM*	-4%
CCC1(c2ccccc2)C(=O)NC(=S)NC1=O	?	3%	.	-9%
C[C@]12C=CC(=O)C=C1CC[C@@H]1C2=CC[C@]2(C)[C@@H](C(=O)CN3CCN(c4cc(N5CCCC5)nc(N5CCCC5)n4)CC3)CC[C@@H]12	-19%	-17%	.	2.8µM*
CC(=NCc1cccnc1)c1c(O)n(C2CCCCC2)c(=O)[nH]c1=O	0%	-5%	1%	30%
N#CC(C#N)=Cc1ccc([N+](=O)[O-])c(O)c1	?	.	35µM*	.
O=S(=O)(c1ccc(F)cc1)N1CN2CCN(C2)C1	11%	-15%	22%	-10%
Nc1ccc(F)cc1C(=O)c1ccccc1	-15%	.	.	.
CCOC(=O)[C@]12Cc3cc(N(C)C)ccc3[C@H]1N(Cc1ccccc1)C(=O)c1ccccc12	-6%	-17%	.	-5%
NC(N)=NN=C(/C=C/c1ccc([N+](=O)[O-])o1)/C=C/c1ccc([N+](=O)[O-])o1	-19%[22.9 µM]	.	50µM*	?
N#CC(C#N)=Cc1ccc(C=C(C#N)C#N)cc1	?	-29%	?	?
COc1cc2c(cc1OCC1CC1)NC(=O)C21CCN(C(=O)C2CCC2)CC1	-2%[176 µM]	.	.	.
CCn1c(O)c(C(c2ccccn2)c2c(O)n(CC)c(=S)[nH]c2=O)c(=O)[nH]c1=S	11%	-6%	50µM*	-8%
Cc1cc(/C=C2\C(=O)NC(=O)N(Cc3ccccc3)C2=O)c(C)n1-c1ccc(Cl)c(C(=O)O)c1	?	6µM*	-2%	-1%
CCCCNC(=O)Oc1c(Br)cc2sc(=O)oc2c1Br	.	.	11µM*	.
O=C(O)Cn1cc(/C=C2\C(=O)NC(=O)N(c3ccc(Cl)cc3)C2=O)c2ccccc21	?	15µM*	?	?
CC(C)C[C@H]1C(=O)N2CCC[C@H]2[C@]2(O)O[C@](NC(=O)[C@@H]3C=C4c5cccc6[nH]c(Br)c(c56)C[C@H]4N(C)C3)(C(C)C)C(=O)N12	.	.	-4%	28µM*!
C=CCN1C(=O)NC(=O)/C(=C/c2c(CCN(C)C(=O)c3ccccc3)cc3c(c2OC)OCO3)C1=O	?	24µM*	-6%	-21%
COc1ccc(-n2nnnc2C(c2cc3ccccc3o2)N2CCC(n3c(=O)[nH]c4ccccc43)CC2)cc1 (configuration not stated)	-8%	-8%	.	.
CCOc1ccc2c(c1)c(C(C)=O)c(C)n2Cc1ccccc1	10%	.	.	.
NC(N)=N/N=C/c1c(Cl)cccc1Cl	?	-10%	100µM*!	3%
COC(=O)C1=C(c2cccc(C#N)c2)C[C@@H]2CC[C@H]1N2C(=O)NCCOc1ccccc1Cl	1%	3%	.	-3%
CCc1ccc(CN2CCN(Cc3cc(Br)ccc3O)CC2)cc1	0.63µM*	-7%	?	-9%
COc1ccc(NC(=O)C(=O)NNC(=O)C(C)Oc2ccc(Cl)cc2Cl)cc1 (configuration not stated)	3%	-13%	36%	14%
CNC(=S)N(C)CCc1cc2c(c(OC)c1C=C1C(=O)NC(=O)NC1=O)OCO2	0%	?	?	-4%
SMILES	12-LOX inh	PLK1 PBD inh	Sfp inh	VDR inhibitor
Cc1cc(-c2cc3c(cn2)CN(CC(C)C)CCN3)ccn1	4%[176 µM]	.	.	.
COC(=O)C1=C(c2ccc(-c3ccccc3)c(F)c2)C[C@@H]2CC[C@H]1N2C(=O)N1CCc2cc(OC)c(OC)cc2C1	-22%	-14%	.	4%
COc1ccc(-n2c(CN3CCOCC3)nc3ccccc3c2=O)c(OC)c1	7%	-7%	2%	2%
C=CCNC(=S)Nc1ccc(OC(=O)Nc2ccc(Cl)c(Cl)c2)cc1	-24%	9.5µM*	-10%	-3%
CCOC(=O)[C@]12Cc3cc(OC)ccc3[C@H]1N(CC(=O)OC)C(=O)c1cc(OC)ccc12	1%	13µM*	.	.
CC[C@H]1CN2CC[C@H]1C[C@@H]2COC(=O)Nc1ccc(C(C)(C)C)cc1	45µM*	.	.	.
Cn1c(=O)oc2cc(S(=O)(=O)NCc3cccnc3)ccc21	0%	-6%	79µM*	-15%
CCC(C)/C=C(C)/C=C/C1=CC2=C(Cl)C(=O)C(C)(OC(C)=O)C(=O)C2=CO1 (configuration not stated)	.	-30%	10%	-16%
O=C1CN(C(=O)COC(=O)Cc2ccccc2)c2ccccc2N1	2%	30µM*	5%	-18%
CN(C)c1c([N+](=O)[O-])cc(N2C(=O)C=CC2=O)cc1[N+](=O)[O-]	.	3µM*	.	16µM*
CN(C)[C@@H](Cc1ccccc1)c1ccccc1	.	.	24%	5%
CCOC(=O)[C@]12Cc3cc(OC)ccc3[C@H]1N(C)C(=O)c1cc(OC)ccc12	?	9.5µM*	.	.
Cc1cc(/C=C2\C(=O)NC(=O)N(Cc3ccco3)C2=O)c(C)n1-c1ccc(C(=O)O)cc1	?	?	6%	9%
COc1ccc(C(=O)Oc2cccc3cccnc23)cc1S(=O)(=O)N1CCOCC1	2%	1%	45µM*	6%
CNC(=O)C(C)NC(=O)c1cn(Cc2ccccc2)c2ccccc12 (configuration not stated)	67%	.	.	.
O=C(NC[C@H]1C[C@@H]2CCN1C[C@@H]2CN1CCN(c2ccccn2)CC1)Nc1ccccc1	65%[176 µM]	.	.	.
Cc1cccc(NC(=O)c2cn(Cc3ccccc3)nn2)c1	-4%	.	.	.
O=C(CN1CCCC1=O)NCc1ccc(F)c(Cl)c1	28%	.	.	.
CCOc1cc(/C=C2\C(=O)NC(=O)N(CCc3ccc(F)cc3)C2=O)ccc1O	?	1.7µM*	71µM*	?
CN1CCC(n2nccc2N)CC1	0%	-2%	-1%	-10%
CCCCCn1c(=O)c(C(=O)Nc2cnccn2)c(O)c2ccccc21	0%	21µM*	16%	12%
COC(=O)CN1CN(c2ccccc2)C2(CCN(Cc3ccc4ccccc4c3)CC2)C1=O	0%	.	71µM*	?
CCCCC/C=C\C/C=C\C/C=C\C/C=C\CCCC(=O)NCc1ccoc1	.	.	22µM*	22µM*
CCOP(=O)(OCC)c1nc(-c2cccc3ccccc23)oc1NCCc1ccc(OC)cc1	-28%	1%	?	-11%
Cc1ccc(C=C2C(Cl)=C(Cl)C(Cl)=C2Cl)cc1	.	12µM*	?	?
O=C(CNC(=O)c1cccc(Cl)c1)Nc1ccc(Br)cc1C(=O)c1ccccc1	?	4%	12%	-2%
COC(=O)C1=C(C)NC(=S)NC1c1ccc(N(CCCl)CCCl)cc1Cl (configuration not stated)	35µM*	-1%	.	?

Compound activity (PubChem)
